Laboratory results reported in PubChem BioAssay AID720519 (National Center for Advancing Translational Sciences (NCATS), 2013).
Results filed as inconclusive are left out. Unmarked numbers belong to inactive results. Activity calls are given as the source filed them. The call rests on the fitted dose curve; in most records, active means well fitted activation curve with a large enough effect; inconclusive means small, poorly fitted or top-dose-only effect; inactive means flat fitted curve, though single readings scatter.

experiment: qHTS for Inhibitors of Cell Surface uPA Generation: Confirmatory Assay for Cherry-picked Compounds; settings: cell surface uPA activity generation, qHTS confirmation; series mostly up to 115 µM; inhibition: at the top concentration; on inhibition: 0% is about no effect
In short: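 RAW 264.7 cells at 4000/well, incubated overnight, then treated with compounds. After 24 h at 37 C, viability was read by ATPlite luminescence. An increase in signal indicates blocked uPA-dependent LF entry.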
Potency means the concentration at half of the fitted maximal effect.

Compared with `O=C(CCCC(=O)N1CCN(c2ccccc2F)CC1)c1ccccc1`, `CCOc1ccc(C(=O)NCC(=O)N2CCN(C/C=C/c3ccccc3)CC2)cc1OCC` is lower in “inhibition” value: -0.97% for the first, -1.3% for the second.

Compared with `CC1(C)C([N+](=O)[O-])C(c2ccc(F)cc2)NC(c2ccc(F)cc2)C1[N+](=O)[O-]` (centres undefined), `OCC1CCCCN1CC(O)COC(c1ccc(F)cc1)c1ccc(F)cc1` (centres undefined) is lower in “inhibition” value: 6.56% for the first, 0.309% for the second.

Compared with `CC1CCN(C2=C(NS(=O)(=O)c3ccc(Br)cc3)C(=O)c3ccccc3C2=O)CC1`, `COc1ccc(OC)c(S(=O)(=O)N2CCC(NC(=O)c3ccccc3)CC2)c1` is higher in “inhibition” value: -3.41% for the first, 1.52% for the second.

Going from `O=C(NNC(=O)c1ccc2ccccc2c1)Nc1ccc(F)cc1` to `COC(=O)COc1cc2ccccc2cc1C(=O)Nc1ccccc1`, the “inhibition” value falls from 3.61% to -0.876%.

First: COC(=O)[C@@]1(Cc2ccc(F)cc2)[C@H]2c3cc(C(=O)N(C)C)n(Cc4c(CO)[nH]cc(C)c4=O)c3C[C@H]2CN1C(=O)c1ccccc1
Second: O=C1[C@H]2[C@@H](c3ccc(F)cc3)N3C(=O)N(c4cccc(F)c4)C(=O)[C@@]3(Cc3ccc(Cl)cc3)[C@H]2C(=O)N1C1CCCCC1
The “inhibition” value of the first is lower: -0.239% for the first, 13.6% for the second.

Compared with `CC1CCCCN1C(=O)CSc1nc2ncccc2[nH]1` (centres undefined), `O=C(CN1CCCC1)Nc1cccc(Cl)c1Cl` is higher in “inhibition” value: -2.7% for the first, 1.68% for the second.

Compared with `COc1ccc(C(CNC(=O)C(C)Oc2ccc(Br)cc2)N2CCCC2)cc1` (centres undefined), `O=C(NCCOc1ccc(F)cc1)C1CCN(S(=O)(=O)c2ccccc2)CC1` is higher in “inhibition” value: -3.28% for the first, -1.56% for the second.

First: CC1(CC(=O)N/N=C/c2cc(Br)c(O)cc2O)OCCO1
Second: COc1ccc(/C=N/NC(=O)COc2ccc3ccccc3c2)c(C(=O)O)c1OC
The “inhibition” value of the first is lower: -3.24% for the first, -2.14% for the second.

Going from `C=CCNC(=S)NCC=C` to `CC1(C)CC(CCC(=O)NC(=S)Nc2ccccc2Cl)C(=O)O1` (centres undefined), the “inhibition” value falls from -0.446% to -2.62%.

First: NC(=O)CC(NC(=O)Cc1cccc2ccccc12)c1ccc(N2CCN(c3ccccc3)CC2)c([N+](=O)[O-])c1 (centres undefined)
Second: Cc1ccc2cccc(OCCCOc3ccccc3CO)c2n1
The “inhibition” value of the first is lower: 0.273% for the first, 2.51% for the second.

Compared with `CCCCn1c(C2CCCCC2)nc2cc3[nH]c(=O)c(C(C)C)nc3cc21`, `CCCN1CCN(C2CCCCC2NS(=O)(=O)c2ccc(Cl)cc2)CC1` (centres undefined) is higher in “inhibition” value: -3.43% for the first, 11.2% for the second.

First: CCOC(=O)C1(CCOc2ccccc2)CCN(Cc2ccc(O)c(OC)c2)CC1
Second: COc1cc(C(C)=O)ccc1OCc1cn(CC(=O)c2ccc(O)cc2)nn1
The “inhibition” value of the first is lower: -3.27% for the first, -2.26% for the second.

First: CC1(C(=O)OCC(=O)Nc2ccc(Cl)cn2)CC1(Cl)Cl (centres undefined)
Second: O=C(NNC(=O)C1CC(c2cccs2)=NO1)Nc1ccccc1 (centres undefined)
The “inhibition” value of the first is higher: 5.87% for the first, -1.17% for the second.

Going from `COc1ccc(-n2nc(C(=O)Nc3cc(OC)c(OC)c(OC)c3)c3ccccc3c2=O)c(OC)c1` to `CCC(C)NC(=O)c1ccc2nc(-c3ccc(OC)c(OC)c3)c(-c3ccc(OC)c(OC)c3)nc2c1` (centres undefined), the “inhibition” value falls from -2.46% to -3.49%.

Going from `COc1cc2cc(CN(CCN3CCOCC3)C(=O)Nc3ccc(F)cc3)c(=O)[nH]c2cc1OC` to `CCOc1ccc(-n2cnc3scc(-c4ccc(OC)c(OC)c4)c3c2=O)cc1`, the “inhibition” value falls from -0.841% to -3.77%.

Compared with `S=C(Nc1ccccc1Oc1ccccc1)NC1CCCC1`, `O=C(O)c1ccccc1/C=N/NC(=S)NC1CCCCC1` is higher in “inhibition” value: -3.1% for the first, 0.423% for the second.

Going from `Cc1oc(-c2ccccc2F)nc1CS(=O)(=O)CC(=O)NC1CCCC(C)C1C` (centres undefined) to `CCOCc1nnc(NC(=O)C2CCN(C(=O)C3CC(=O)N(c4ccc(C)cc4)C3)CC2)s1` (centres undefined), the “inhibition” value falls from -0.805% to -1.89%.

Compared with `Cc1cccc(NC(=O)c2cc3c(=O)n4ccccc4nc3s2)c1`, `Cc1ccc(NC(=O)c2ccc(=O)[nH]n2)cc1S(=O)(=O)Nc1ccccc1Cl` is higher in “inhibition” value: 1.17% for the first, 1.5% for the second.

Going from `CC(=O)c1ccc2c(c1)c1ccccc1n2CC(C)C` to `Cc1c(NC(=S)Nc2ccc(Cl)cc2)c(=O)n(-c2ccccc2)n1C`, the “inhibition” value falls from -0.0624% to -0.742%.

With `S=C(Nc1ccccc1Cl)N1CCCC(c2ccccc2)=N1` the Potency was 13.1 µM (active).
